# Reference: PubChem BioAssay (NCATS)
# Values without a mark were called inactive. Results filed as inconclusive are left out. Calls of active or inactive are those of the source. Unless noted, the call rests on the fitted dose curve; in most records, active means well fitted curve in the direction sought with a large enough effect; inconclusive means small, poorly fitted or top-dose-only effect, or another doubt; inactive means no such curve, though single readings can be large; an effect the other way counts as inactive or inconclusive.
# How the values were obtained:
# [1] = target: Lysosomal acid glucosylceramidase (Homo sapiens) (UniProt P04062); assay: Glucocerebrosidase-p2 (AID 348; in the data active means potency below about 10 µM; further: potency means the concentration at half of the fitted maximal effect); conditions: purified GBA, blue fluorogenic substrate, 40 min
# Chain of Lysosomal acid glucosylceramidase (Homo sapiens) (P04062 whole entry, looked up): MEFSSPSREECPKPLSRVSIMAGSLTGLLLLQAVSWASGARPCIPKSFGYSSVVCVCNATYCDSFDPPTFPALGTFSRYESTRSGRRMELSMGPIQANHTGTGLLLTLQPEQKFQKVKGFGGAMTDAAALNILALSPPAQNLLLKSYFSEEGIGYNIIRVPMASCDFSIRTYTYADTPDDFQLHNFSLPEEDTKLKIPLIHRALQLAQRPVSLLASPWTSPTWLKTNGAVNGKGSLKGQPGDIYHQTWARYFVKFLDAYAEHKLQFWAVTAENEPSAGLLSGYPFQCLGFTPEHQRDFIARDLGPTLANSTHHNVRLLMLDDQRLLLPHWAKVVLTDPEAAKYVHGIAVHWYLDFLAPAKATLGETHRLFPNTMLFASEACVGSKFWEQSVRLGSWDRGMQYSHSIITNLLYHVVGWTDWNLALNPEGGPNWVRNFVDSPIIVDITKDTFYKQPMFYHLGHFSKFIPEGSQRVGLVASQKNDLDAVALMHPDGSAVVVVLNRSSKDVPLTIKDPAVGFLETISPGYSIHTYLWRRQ
# Outline: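 Normal human glucocerebrosidase (0.2 nM) with blue fluorogenic substrate (80 uM final) in citrate/phosphate pH 5.9 with 10mM sodium taurocholate, 0.01% tween-20; 40 min RT, NaOH/glycine stop; fluorescence Ex 365/Em 440; AC50 from a titration from 0.6 nM upwards.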
# [2] = AP1 Signaling Pathway (AID 357; active means well fitted curve in either direction with a large enough effect, not every such curve was filed as active;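 further: ME-180 reporter cells stimulated with EGF at its EC50 level; on the % scale 0 is the no-effect control and ±100 the full control effect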); conditions: ME-180 AP-1-bla reporter, EGF-induced, beta-lactamase ratio, 5 h; at 7.69 µM (top of the series) unless noted
# Outline: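 Beta-lactamase reporter under AP-1 response element, ME-180 background. Stimulus: EC50 EGF. Compound exposure 5 h, 37 °C. Detection: CCF4, 2.5 h RT, 460/530 nm. Values: AC50 from titration.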
# [3] = target: Cytochrome P450 1A2 (Homo sapiens) (UniProt P05177); assay: p450-cyp1a2 (AID 410; calls by dose curve; further: potency means the concentration at half of the fitted maximal effect;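 on activity change, negative = inhibition: -100% = full effect of reference inhibitor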); conditions: recombinant CYP1A2, luciferin-ME demethylation, luminescence; series mostly up to 57 µM
# Chain of Cytochrome P450 1A2 (Homo sapiens) (P05177 whole entry, looked up): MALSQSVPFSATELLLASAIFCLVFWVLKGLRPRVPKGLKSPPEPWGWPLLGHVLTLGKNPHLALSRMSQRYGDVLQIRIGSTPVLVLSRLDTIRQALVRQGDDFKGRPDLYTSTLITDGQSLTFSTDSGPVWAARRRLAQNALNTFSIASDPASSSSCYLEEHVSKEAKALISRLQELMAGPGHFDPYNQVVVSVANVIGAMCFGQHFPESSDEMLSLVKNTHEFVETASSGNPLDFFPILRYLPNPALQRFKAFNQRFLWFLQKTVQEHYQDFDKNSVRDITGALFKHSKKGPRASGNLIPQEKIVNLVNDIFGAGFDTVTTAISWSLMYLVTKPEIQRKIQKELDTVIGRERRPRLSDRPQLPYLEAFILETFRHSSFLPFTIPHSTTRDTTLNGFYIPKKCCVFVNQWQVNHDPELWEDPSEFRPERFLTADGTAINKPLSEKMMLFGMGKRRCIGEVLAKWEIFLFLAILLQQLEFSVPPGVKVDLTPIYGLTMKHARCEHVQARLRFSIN
# Outline: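 Read-out is luminescence from luciferin produced by CYP1A2 demethylation of Luciferin-ME (100uM, at Km). Detection reagent stopped the 60 min NADPH-dependent reaction; signals were normalized to 57 uM furafylline.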
# [4] = NFAT Signaling Pathway (AID 444; active means well fitted curve in either direction with a large enough effect, not every such curve was filed as active;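 further: carbachol stimulus at about its EC50 of 1 µM final; on the % scale 0 is the no-effect control and ±100 the full control effect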); conditions: Jurkat NFAT-bla M1, carbachol, beta-lactamase ratio, 5 h; at 7.69 µM (top of the series) unless noted
# Outline: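 Jurkat cells with NFAT-driven β-lactamase reporter and co-expressed M1 receptor, stimulated with carbachol (final 1 uM, ~EC50), compound titration, 5 h at 37 °C. CCF4 loaded 1 h at RT; 460/530 nm ratio gave %activity and AC50.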
# [5] = Stat Signaling Pathway (AID 446; active means well fitted curve in either direction with a large enough effect, not every such curve was filed as active;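 further: ME-180 cervical cancer cells given 40 pM IL-6 alongside compound; SIE-controlled beta-lactamase reporter measured as 460/530 nm FRET emission ratio; on the % scale 0 is the no-effect control and ±100 the full control effect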); conditions: ME-180 SIE beta-lactamase reporter, IL-6 stimulated, 5 h; at 7.69 µM (top of the series) unless noted
# Outline: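 FRET read-out (405 nm excitation, 460/530 nm emission) of a beta-lactamase reporter under a STAT-inducible element in ME-180 cervical carcinoma cells. Cells with compound receive 40 pM IL-6 for 5 h. Values are normalised to AC90 stimulation and AC90 JAK-inhibitor controls.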
# [6] = target: Glucocorticoid receptor (Homo sapiens) (UniProt P04150); assay: GR-GFP Redistribution (AID 450;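 active means compounds whose dose series gives a full or clear partial fitted curve of increased nuclear translocation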; further: potency means the concentration at half of the fitted maximal effect); conditions: U2OS GR-GFP nuclear translocation, laser cytometry, 2 h
# Chain of Glucocorticoid receptor (Homo sapiens) (P04150 whole entry, looked up, the tested form may be a part): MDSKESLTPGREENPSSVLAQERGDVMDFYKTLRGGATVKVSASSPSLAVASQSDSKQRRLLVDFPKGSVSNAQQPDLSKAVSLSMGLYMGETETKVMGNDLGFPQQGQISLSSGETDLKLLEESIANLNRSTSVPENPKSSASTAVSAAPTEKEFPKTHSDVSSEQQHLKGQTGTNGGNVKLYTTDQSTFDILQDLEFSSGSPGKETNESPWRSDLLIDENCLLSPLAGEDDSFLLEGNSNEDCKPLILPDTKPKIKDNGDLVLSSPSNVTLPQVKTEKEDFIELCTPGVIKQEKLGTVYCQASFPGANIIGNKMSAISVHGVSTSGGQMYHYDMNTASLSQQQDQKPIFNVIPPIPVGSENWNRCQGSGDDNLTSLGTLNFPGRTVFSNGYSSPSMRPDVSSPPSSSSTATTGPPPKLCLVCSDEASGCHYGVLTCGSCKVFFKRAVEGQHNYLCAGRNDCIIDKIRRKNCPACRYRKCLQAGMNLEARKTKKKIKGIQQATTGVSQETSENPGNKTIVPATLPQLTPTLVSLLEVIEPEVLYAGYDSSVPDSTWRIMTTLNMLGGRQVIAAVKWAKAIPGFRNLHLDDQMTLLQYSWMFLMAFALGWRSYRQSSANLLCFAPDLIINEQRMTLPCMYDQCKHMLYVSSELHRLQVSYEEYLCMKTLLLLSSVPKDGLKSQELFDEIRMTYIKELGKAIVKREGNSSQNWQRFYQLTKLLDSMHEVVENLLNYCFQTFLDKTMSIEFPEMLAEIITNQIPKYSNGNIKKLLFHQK
# [7] = target: Glucocorticoid receptor (Homo sapiens) (UniProt P04150); assay: GR-EFC Redistribution (AID 451; calls by dose curve; further: potency means the concentration at half of the fitted maximal effect); conditions: CHO-K1 GR-EFC translocation, beta-gal luminescence, 2 h
# Outline: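 CHO-K1 cells expressing nuclear EA and GR-ED fragments of b-gal; compounds titrated up to 46 uM final, 2 h at 37 C. GR nuclear translocation read as complemented b-gal luminescence after 1 h RT detection.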
# [8] = target: Mitogen-activated protein kinase 10 (Mus musculus) (UniProt Q61831); assay: JNK3 AlphaScreen Assay (AID 530; active means well fitted curve in either direction with a large enough effect, not every such curve was filed as active;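 further: kinase came from lysate of stimulated human HepG2 cells; signal reports phosphorylation of biotinylated GST-cJun 1-79 at Ser73 with 10 µM ATP; on the % scale 0 is the no-effect control and ±100 the full control effect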); conditions: JNK3 lysate, c-Jun phosphorylation; series mostly up to 57.1 µM
# Outline: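 HepG2 lysate (IL-1b/TNFa pre-activated) + biotin-GST-cJun 1-79 + anti-pSer73 cJun; cpd titration, 15 min RT; ATP 10 uM start; Tris pH 7.6, MgCl2, DTT, vanadate; beads in EDTA buffer; AlphaScreen.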
# [9] = target: Cytochrome P450 3A4 (Homo sapiens) (UniProt P08684); assay: qHTS Assay for Activators of Cytochrome P450 3A4 (AID 885); conditions: recombinant CYP3A4, Luciferin-PPXE luminescence, 60 min; series mostly up to 57.1 µM; further: nearly all actives have a fitted effect of over 65% in size
# Chain of Cytochrome P450 3A4 (Homo sapiens) (P08684 whole entry, looked up): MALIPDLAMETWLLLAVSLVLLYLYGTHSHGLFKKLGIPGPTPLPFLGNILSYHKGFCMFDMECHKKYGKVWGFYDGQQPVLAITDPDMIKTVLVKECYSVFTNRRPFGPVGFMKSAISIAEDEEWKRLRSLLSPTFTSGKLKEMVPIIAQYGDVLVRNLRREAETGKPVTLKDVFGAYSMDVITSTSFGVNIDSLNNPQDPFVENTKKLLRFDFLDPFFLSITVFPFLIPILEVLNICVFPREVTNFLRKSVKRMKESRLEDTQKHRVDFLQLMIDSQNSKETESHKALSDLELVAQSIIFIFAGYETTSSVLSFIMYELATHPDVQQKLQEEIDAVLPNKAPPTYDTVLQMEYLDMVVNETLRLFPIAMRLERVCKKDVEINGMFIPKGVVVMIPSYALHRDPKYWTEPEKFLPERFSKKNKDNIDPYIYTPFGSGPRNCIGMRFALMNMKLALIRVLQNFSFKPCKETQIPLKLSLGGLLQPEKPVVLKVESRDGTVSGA
# Outline: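 Luminescent readout of luciferin formed from 25 uM Luciferin-PPXE (KM level) by 20 nM CYP3A4 in 200 mM KPO4, with 60 min NADPH-driven reaction at room temperature after 10 min compound exposure. Ketoconazole (57 uM) defined 100% inhibition.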
# [10] = target: Dual specificity protein kinase CLK4 (Homo sapiens) (UniProt Q9HAZ1); assay: qHTS Assay for Inhibitors of CDC-like Kinase 4 (Kinase-Glo Assay) (AID 1770); conditions: recombinant Clk4, Kinase-Glo ATP depletion luminescence; series mostly up to 66.7 µM; further: nearly all actives have a fitted effect of over 65% in size; further: potency means the concentration at half of the fitted maximal effect
# Chain of Dual specificity protein kinase CLK4 (Homo sapiens) (Q9HAZ1 whole entry, looked up): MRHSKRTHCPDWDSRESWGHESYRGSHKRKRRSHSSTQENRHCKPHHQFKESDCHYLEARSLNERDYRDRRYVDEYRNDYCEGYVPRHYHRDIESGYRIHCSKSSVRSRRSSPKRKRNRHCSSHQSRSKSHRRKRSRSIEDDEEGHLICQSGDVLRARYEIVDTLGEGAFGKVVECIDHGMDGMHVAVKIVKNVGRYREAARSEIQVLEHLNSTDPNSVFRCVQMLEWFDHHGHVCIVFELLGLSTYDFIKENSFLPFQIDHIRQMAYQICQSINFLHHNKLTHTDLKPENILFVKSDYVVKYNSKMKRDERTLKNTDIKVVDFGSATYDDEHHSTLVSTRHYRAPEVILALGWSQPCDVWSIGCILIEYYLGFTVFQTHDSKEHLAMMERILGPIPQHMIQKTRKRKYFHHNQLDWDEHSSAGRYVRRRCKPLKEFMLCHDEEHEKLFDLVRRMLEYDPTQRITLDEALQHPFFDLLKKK
# Outline: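 Luminescent ATP-depletion read-out (Kinase-Glo) after 4.5 h room-temperature reaction of Clk4 (25 nM final) with RS peptide (100 uM) and ATP (1 uM), pH 7.5 Tris buffer with MgCl2 and DTT.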
# [11] = target: Dual specificity protein kinase CLK4 (Homo sapiens) (UniProt Q9HAZ1); assay: qHTS Assay for Inhibitors of CDC-like Kinase 4 (ADP-Glo Assay) (AID 1771); conditions: recombinant CLK4, ADP-Glo luminescence; series mostly up to 80 µM; further: nearly all actives have a fitted effect of over 70% in size; further: potency means the concentration at half of the fitted maximal effect
# Outline: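 In this ADP-Glo format, 1 uM ATP and 100 uM RS peptide served as substrates for 25 nM Clk4 in Mg2+/EGTA/DTT/Triton buffer; reactions ran 1 hr at room temperature before luminescent ADP quantification.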
# [12] = target: Ubiquitin carboxyl-terminal hydrolase 1 (Homo sapiens) (UniProt O94782); assay: Inhibitors of USP1/UAF1: Pilot qHTS (AID 504865); conditions: purified USP1/UAF1, Ub-rhodamine cleavage fluorescence; series mostly up to 54.9 µM;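 further: rhodamine fluorescence freed from ubiquitin-rhodamine substrate followed over time; top concentration of the series differs between compounds; on the % scale 0 is the no-effect control and ±100 the full control effect; nearly all actives have a fitted effect of over 35% in size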
# Chain of Ubiquitin carboxyl-terminal hydrolase 1 (Homo sapiens) (O94782 whole entry, looked up): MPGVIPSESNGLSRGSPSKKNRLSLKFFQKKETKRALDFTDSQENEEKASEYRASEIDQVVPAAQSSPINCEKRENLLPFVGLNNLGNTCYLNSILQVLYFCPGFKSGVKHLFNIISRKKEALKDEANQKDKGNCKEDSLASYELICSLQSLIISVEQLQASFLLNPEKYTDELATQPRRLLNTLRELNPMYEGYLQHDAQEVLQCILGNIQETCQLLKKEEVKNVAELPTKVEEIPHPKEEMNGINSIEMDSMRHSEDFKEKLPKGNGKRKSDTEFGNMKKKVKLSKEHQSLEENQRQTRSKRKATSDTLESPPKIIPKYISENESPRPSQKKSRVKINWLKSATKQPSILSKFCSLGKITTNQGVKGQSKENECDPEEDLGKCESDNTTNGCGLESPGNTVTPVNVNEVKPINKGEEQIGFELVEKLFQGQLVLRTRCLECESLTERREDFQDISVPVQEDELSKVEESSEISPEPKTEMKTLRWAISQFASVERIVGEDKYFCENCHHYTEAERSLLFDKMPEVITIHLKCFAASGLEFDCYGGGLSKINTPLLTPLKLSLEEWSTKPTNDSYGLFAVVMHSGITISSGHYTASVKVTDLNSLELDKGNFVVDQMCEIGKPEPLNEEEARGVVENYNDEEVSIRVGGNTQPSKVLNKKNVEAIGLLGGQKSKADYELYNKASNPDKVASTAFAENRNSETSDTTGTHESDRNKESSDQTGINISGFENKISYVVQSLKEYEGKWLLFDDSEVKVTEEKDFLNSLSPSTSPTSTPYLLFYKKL
# Outline: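 Deubiquitinase activity followed as kinetic rhodamine fluorescence release from 150 nM Ub-Rho. 1 nM USP1/UAF1 with compound, after 15 min room-temperature preincubation, in HEPES pH 7.8 buffer containing TCEP, EDTA, BSA and Tween-20.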
# [13] = Primary qHTS for small molecule stabilizers of the endoplasmic reticulum resident proteome: Secreted ER Calcium Modulated Protein (SERCaMP) assay (AID 1508630); conditions: SH-SY5Y GLuc-SERCaMP (Gaussia luciferase released on ER calcium loss) secretion, thapsigargin, luminescence; series mostly up to 38.4 µM; further: on the % scale 0 is the no-effect control and ±100 the full control effect
# Outline: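 The SH-SY5Y reporter protocol was run at 3 concentrations up to 38.3 uM (primary) or 11 concentrations (follow-up): 16 h compound, 100 nM thapsigargin for 4 h, then extracellular luciferase luminescence.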
# [14] = target: Cytochrome P450 3A4 (Homo sapiens) (UniProt P08684); assay: qHTS Assay for Inhibitors and Substrates of Cytochrome P450 3A4 (AID 884); conditions: recombinant CYP3A4, Luciferin-PPXE luminescence; series mostly up to 57.1 µM; further: potency means the concentration at half of the fitted maximal effect; nearly all actives have a fitted effect of over 50% in size
# Outline: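 Luminescent readout of luciferin produced by CYP3A4 (20 nM) dealkylation of Luciferin-PPXE, 25 uM (its KM). NADPH-driven reaction ran 60 min at RT after 10 min compound preincubation; data scaled to 57 uM ketoconazole as 100% inhibition.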
# [15] = target: 3',5'-cyclic-AMP phosphodiesterase 4B (Homo sapiens) (UniProt Q07343); assay: qHTS Assay for Inhibitors of PDE-IV (AID 607; active means well fitted activation curve with a large enough effect in the main read-out, with a control signal flat, not every such curve was filed as active; further: % of control where 0% means no effect); conditions: HEK293 ACTOne CNG channel cells, membrane potential fluorescence; series mostly up to 22.9 µM
# Chain of 3',5'-cyclic-AMP phosphodiesterase 4B (Homo sapiens) (Q07343 whole entry, looked up): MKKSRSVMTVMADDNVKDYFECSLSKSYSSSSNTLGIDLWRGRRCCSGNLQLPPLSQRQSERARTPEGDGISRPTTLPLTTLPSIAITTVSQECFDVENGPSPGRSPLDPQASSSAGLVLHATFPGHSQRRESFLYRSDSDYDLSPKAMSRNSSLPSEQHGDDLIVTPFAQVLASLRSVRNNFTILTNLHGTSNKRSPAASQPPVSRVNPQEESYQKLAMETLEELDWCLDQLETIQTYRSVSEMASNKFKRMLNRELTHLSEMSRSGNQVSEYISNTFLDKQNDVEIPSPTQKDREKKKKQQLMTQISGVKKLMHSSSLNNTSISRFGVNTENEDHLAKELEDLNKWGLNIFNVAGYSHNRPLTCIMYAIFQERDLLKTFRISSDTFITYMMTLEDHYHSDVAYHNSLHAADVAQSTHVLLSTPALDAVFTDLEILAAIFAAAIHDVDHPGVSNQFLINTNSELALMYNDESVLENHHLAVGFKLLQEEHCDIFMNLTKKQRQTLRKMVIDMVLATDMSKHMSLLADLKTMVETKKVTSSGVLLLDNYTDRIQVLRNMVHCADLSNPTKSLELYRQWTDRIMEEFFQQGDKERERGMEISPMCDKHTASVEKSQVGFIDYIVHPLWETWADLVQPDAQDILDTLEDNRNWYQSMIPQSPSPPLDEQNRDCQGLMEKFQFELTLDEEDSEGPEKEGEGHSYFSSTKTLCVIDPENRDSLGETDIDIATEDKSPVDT
# Outline: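 Cell-based read-out of cAMP via a modified cyclic nucleotide-gated channel and membrane potential dye (535/590 nm) in HEK293 cells expressing PDE4 endogenously. Compounds tested up to 22.9 uM final; 100 uM RO 20-1724 reference.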
# [16] = target: Cytochrome P450 2D6 (Homo sapiens) (UniProt P10635); assay: qHTS Assay for Inhibitors and Substrates of Cytochrome P450 2D6 (AID 891); conditions: recombinant CYP2D6, luciferin-ME EGE luminescence; series mostly up to 57.1 µM; further: potency means the concentration at half of the fitted maximal effect; nearly all actives have a fitted effect of over 60% in size
# Outline: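 Luminescent read-out of luciferin formed by 5 nM human CYP2D6 demethylating 30 uM Luciferin-ME EGE (Km level) over 60 min at room temperature after NADPH regeneration addition. Data normalized to full inhibition by 1.43 uM quinidine.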
# [17] = target: Cytochrome P450 2C19 (Homo sapiens) (UniProt P33261); assay: qHTS Assay for Inhibitors and Substrates of Cytochrome P450 2C19 (AID 899); conditions: recombinant CYP2C19, luciferin-H EGE luminescence; series mostly up to 57.1 µM; further: potency means the concentration at half of the fitted maximal effect; nearly all actives have a fitted effect of over 60% in size
# Outline: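 5 nM human CYP2C19 with 10uM Luciferin-H EGE (at KM) in 50mM KPO4, compound preincubated 10 min at 37C, then NADPH regeneration for 60 min at 37C. Luciferin read by luminescence after detection reagent; normalized to 57uM ketoconazole as full inhibition.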
# [18] = qHTS Assay for Identification of Small Molecule Agonists for Hypoxia Response Element Signaling Pathway (AID 914; active means well fitted activation curve with a large enough effect in the signal ratio, with a control signal flat, not every such curve was filed as active; the % refers to the signal ratio; further: % of control where 0% means no effect); conditions: ME-180 HRE-bla reporter, beta-lactamase ratio, CoCl2, 17 h; activation: hits give high values
# Outline: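 ME-180 cells carrying an HRE-driven beta-lactamase reporter were treated with compounds in a titration series plus an EC50 level of CoCl2 for 17 h at 37 degrees Celsius; CCF4 readout as the 460nm/530nm ratio gave AC50 values.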
# [19] = target: Cytochrome P450 2C9 (Homo sapiens) (UniProt P11712); assay: qHTS Assay for Inhibitors and Substrates of Cytochrome P450 2C9 (AID 883); conditions: recombinant CYP2C9, luciferin-H luminescence, 60 min; series mostly up to 57.1 µM; further: on the % scale 0 is the no-effect control and ±100 the full control effect; nearly all actives have a fitted effect of over 60% in size
# Chain of Cytochrome P450 2C9 (Homo sapiens) (P11712 whole entry, looked up): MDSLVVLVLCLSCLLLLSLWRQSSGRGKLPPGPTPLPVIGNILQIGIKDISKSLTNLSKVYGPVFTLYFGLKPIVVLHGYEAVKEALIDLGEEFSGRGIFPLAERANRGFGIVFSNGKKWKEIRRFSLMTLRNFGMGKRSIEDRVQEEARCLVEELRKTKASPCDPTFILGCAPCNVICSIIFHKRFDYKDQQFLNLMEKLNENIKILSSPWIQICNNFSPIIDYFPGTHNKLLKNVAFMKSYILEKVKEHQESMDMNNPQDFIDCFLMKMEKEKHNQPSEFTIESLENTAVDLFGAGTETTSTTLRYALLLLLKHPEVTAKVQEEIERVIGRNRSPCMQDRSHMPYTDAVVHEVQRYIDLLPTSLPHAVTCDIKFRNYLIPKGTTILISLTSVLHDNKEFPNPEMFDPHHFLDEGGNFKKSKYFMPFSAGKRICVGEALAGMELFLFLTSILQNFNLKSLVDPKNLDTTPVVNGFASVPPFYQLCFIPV
# Outline: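 Human CYP2C9 (10nM) with Luciferin-H at 100uM (its KM) in 25mM KPO4; compound preincubated 10 min at 37C, then NADPH regeneration for 60 min at 37C. Luciferin read by luminescence after detection reagent; normalized to 57uM sulphaphenazole as full inhibition.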
SMILES,Potency [1],"activity change, negative = inhibition [2]",Potency [3],"activity change, negative = inhibition [4]","activity, negative = inhibition [5]",Potency [6],Potency [7],Potency [8],Potency [9],Potency [10],Potency [11],Potency [12],outcome [13],Potency [14],Potency [15],Potency [16],Potency [17],activation [18],Potency [19]
COc1ncc2nc(C)c(=O)n(CCc3ccccc3)c2n1,> 11.4 µM,-1.51%,2 µM (active),-3.03%,-12.2%,> 9.22 µM,> 46 µM,inactive,inactive,inactive,inactive,inactive,inactive,–,–,–,–,–,–
CS(=O)(=O)Nc1cccc(-c2nc(-n3ccnc3)c3ccccc3n2)c1,> 11.4 µM,-3.92%,–,4.67%,-7.2%,> 46 µM,> 46 µM,inactive,–,15.8 µM (active),20 µM (active),inactive,inactive,–,–,–,–,–,–
CCNc1ncc2nc(-c3cccs3)c(=O)n(Cc3cccs3)c2n1,> 11.4 µM,9.95%,1.26 µM (active),–,–,> 9.22 µM,> 46 µM,inactive,inactive,inactive,inactive,inactive,inactive,6.31 µM (active),–,–,–,–,–
COc1ccc2[nH]cc(CCNc3cc(-c4ccccc4C)ncn3)c2c1,> 11.4 µM,-2.94%,1 µM (active),-8.49%,-6.58%,> 46 µM,> 46 µM,–,inactive,25.1 µM (active),15.8 µM (active),inactive,inactive,5.01 µM (active),inactive,7.94 µM (active),7.94 µM (active),-7.71%,–
COc1ccc(Oc2ncc3nc(-c4cn(C)c5ccccc45)c(=O)n(C)c3n2)cc1,> 11.4 µM,-24.2%,inactive,-8.09%,1.51%,> 9.22 µM,> 46 µM,inactive,inactive,inactive,inactive,inactive,inactive,–,–,–,–,–,inactive
CS(=O)(=O)Nc1cccc(-c2nc(NCc3ccccc3)c3ccccc3n2)c1,> 11.4 µM,-10.8%,2.51 µM (active),7.92%,-10.7%,> 46 µM,> 46 µM,inactive,inactive,31.6 µM (active),28.2 µM (active),inactive,inactive,3.16 µM (active),–,–,–,–,–
